# The panel holds about 79,000 compounds, 15% with a hit somewhere; the sample as a whole holds those more often. Values without a mark were called inactive. The source made the active and inactive calls. Rule as the data show it: active = growth inhibition above about 70%; inactive = the rest.
# Legend:
# [1] = NCI Yeast Anticancer Drug Screen. Data for the mlh1 strain (AID 171);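 also: 0% = growth of vehicle-treated control cultures of the same strain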; conditions: S. cerevisiae mlh1 strain growth inhibition, hits give high values
# In short: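 Inhibition values reflect reduced yeast growth in the presence of compound, referenced to vehicle controls, using a strain chosen for its alteration in DNA repair or cell cycle control.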
# [2] = NCI Yeast Anticancer Drug Screen. Data for the sgs1 strain (AID 173);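 also: 0% = growth of vehicle-only control cultures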; conditions: S. cerevisiae sgs1 mutant, hits give high values
# In short: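 Vehicle-treated cultures served as reference for growth inhibition of a yeast strain altered in DNA damage repair or cell cycle control after compound exposure.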
# [3] = NCI Yeast Anticancer Drug Screen. Data for the mlh1 rad18 strain (AID 175); conditions: S. cerevisiae mlh1 rad18 strain growth inhibition, hits give high values
# In short: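 Inhibition values reflect reduced growth of mutant yeast versus vehicle-treated controls following compound exposure; the mutations affect DNA damage repair.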
# [4] = NCI Yeast Anticancer Drug Screen. Data for the rad18 strain (AID 177); conditions: S. cerevisiae rad18 mutant growth inhibition, hits give high values
# In short: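 Steps: expose repair-mutant yeast to compound; measure growth; express as inhibition relative to vehicle control.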
# [5] = NCI Yeast Anticancer Drug Screen. Data for the wt1 strain (AID 149);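 also: 0% = growth of vehicle-treated wt1 cultures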; conditions: S. cerevisiae wt1 strain (SPY 50644) growth inhibition, hits give high values
# In short: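 Using yeast strain wt1, compound-induced growth inhibition was determined against vehicle-treated cultures.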
# [6] = NCI Yeast Anticancer Drug Screen. Data for the rad50EPP+ strain (AID 151);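 also: 0% = growth of vehicle-treated control cultures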; conditions: S. cerevisiae rad50 mutant strain, hits give high values
# In short: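 Genetically defined yeast (rad50EPP+, DNA damage repair alteration) is grown with compound, and inhibition of growth is expressed relative to vehicle-treated controls.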
# [7] = NCI Yeast Anticancer Drug Screen. Data for the mgt1 strain (AID 153); conditions: S. cerevisiae mgt1 mutant growth inhibition, hits give high values
# In short: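 In the mgt1 strain, test compounds were added and growth inhibition was determined relative to vehicle-treated controls.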
# [8] = NCI Yeast Anticancer Drug Screen. Data for the rad50 strain (AID 155);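 also: 0% = growth of vehicle-only cultures of the same strain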; conditions: S. cerevisiae rad50 strain growth inhibition, hits give high values
# In short: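 Relative growth inhibition (compound vs vehicle) was measured in yeast with a defined repair-gene alteration.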
# [9] = NCI Yeast Anticancer Drug Screen. Data for the mec2-1 strain (AID 157); conditions: S. cerevisiae mec2-1 strain, hits give high values
# In short: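 Each compound was tested on mec2-1 yeast, a strain altered in DNA damage repair or cell cycle control. Growth inhibition is reported relative to vehicle.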
# [10] = NCI Yeast Anticancer Drug Screen. Data for the rad14 strain (AID 159);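 also: 0% = growth of vehicle-treated control cultures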; conditions: S. cerevisiae rad14 strain growth inhibition, hits give high values
# In short: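 Screen for anticancer potential: a yeast strain altered in DNA damage repair is grown with compound, and reduced growth is quantified against vehicle controls.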
# [11] = NCI Yeast Anticancer Drug Screen. Data for the sgs1 mgt1 strain (AID 161);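 also: 0% = growth of cultures given vehicle only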; conditions: S. cerevisiae sgs1 mgt1 strain, hits give high values
# In short: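 Genetically altered yeast, compound exposure, growth inhibition relative to vehicle.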
# [12] = NCI Yeast Anticancer Drug Screen. Data for the CLN2oe strain (AID 163);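 also: 0% = growth of vehicle-only control cultures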; conditions: S. cerevisiae CLN2oe strain, hits give high values
# In short: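 First, the altered yeast strain was treated with each compound; second, its growth was measured; finally, inhibition was derived by comparison with vehicle controls.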
# [13] = NCI Yeast Anticancer Drug Screen. Data for the cln2 rad14 strain (AID 165);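 also: 0% = growth equal to vehicle treated cultures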; conditions: S. cerevisiae cln2 rad14 strain, hits give high values
# In short: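 Test compounds were added to cln2 rad14 yeast cultures; inhibition of growth was then determined by comparison with vehicle treatment.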
# [14] = NCI Yeast Anticancer Drug Screen. Data for the bub3 strain (AID 167); conditions: S. cerevisiae bub3 mutant strain, hits give high values
# In short: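 Screening used yeast with an engineered genetic alteration affecting cell cycle control. Compound-exposed cultures were compared with vehicle cultures, and reduced growth was taken as inhibition.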
# [15] = NCI Yeast Anticancer Drug Screen. Data for the wt2 strain (AID 169);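 also: 0% = growth of vehicle-treated yeast cultures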; conditions: S. cerevisiae wt2 strain growth inhibition, hits give high values
# In short: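 The panel's yeast strains carry defined changes in DNA repair or cell cycle genes. Each strain is grown with compound, and growth loss is scored relative to vehicle.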
# [16] = NCI Yeast Anticancer Drug Screen. Data for the rad52 strain (AID 147);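 also: 0% = growth of vehicle-treated control cultures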; conditions: S. cerevisiae rad52 mutant growth inhibition, hits give high values
# In short: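 Inhibition of yeast growth, referenced to vehicle controls, was the measured output for a strain with defective DNA damage repair.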
# [17] = at 5.0 µM (retest, dose inferred, filed as 0.5)
# [18] = at 50.0 µM (retest, dose inferred, filed as 5.0)
compound,measurement,setting,value
COc1ccc2c(C)cc(N/N=C/c3sccc3C)nc2c1,growth inhibition,[1]; at 1.2 µM,-27%
same,growth inhibition,[1]; at 3.7 µM,-5%
same,growth inhibition,[1]; at 11.0 µM,-7%
same,growth inhibition,[1]; at 33.0 µM,60%
same,growth inhibition,[1]; at 100.0 µM,56%
same,growth inhibition,[2]; at 1.2 µM,-34%
same,growth inhibition,[2]; at 3.7 µM,-37%
same,growth inhibition,[2]; at 11.0 µM,14%
same,growth inhibition,[2]; at 33.0 µM,88% (active)
same,growth inhibition,[2]; at 100.0 µM,78% (active)
same,growth inhibition,[3]; [17],27%
same,growth inhibition,[3]; [18],94% (active)
same,growth inhibition,[3]; at 50.0 µM,76.3% (active)
same,growth inhibition,[4]; at 1.2 µM,3%
same,growth inhibition,[4]; at 3.7 µM,-4%
same,growth inhibition,[4]; at 11.0 µM,6%
same,growth inhibition,[4]; at 33.0 µM,85% (active)
same,growth inhibition,[4]; at 100.0 µM,70% (active)
CCOC(=O)/C=C1\CCCn2c1ncc(C(=O)OCC)c2=O,growth inhibition,[5]; at 1.2 µM,2%
same,growth inhibition,[5]; at 3.7 µM,5%
same,growth inhibition,[5]; at 11.0 µM,6%
same,growth inhibition,[5]; at 33.0 µM,10%
same,growth inhibition,[5]; at 100.0 µM,17%
same,growth inhibition,[6]; at 1.2 µM,-1%
same,growth inhibition,[6]; at 3.7 µM,-2%
same,growth inhibition,[6]; at 11.0 µM,-2%
same,growth inhibition,[6]; at 33.0 µM,-4%
same,growth inhibition,[6]; at 100.0 µM,-1%
same,growth inhibition,[7]; at 1.2 µM,3%
same,growth inhibition,[7]; at 3.7 µM,2%
same,growth inhibition,[7]; at 11.0 µM,6%
same,growth inhibition,[7]; at 33.0 µM,-2%
same,growth inhibition,[7]; at 100.0 µM,26%
same,growth inhibition,[8]; at 1.2 µM,-1%
same,growth inhibition,[8]; at 3.7 µM,-8%
same,growth inhibition,[8]; [17],8%
same,growth inhibition,[8]; at 11.0 µM,-3%
same,growth inhibition,[8]; at 33.0 µM,20%
same,growth inhibition,[8]; [18],30%
same,growth inhibition,[8]; at 50.0 µM,69.5%
same,growth inhibition,[8]; at 100.0 µM,31%
same,growth inhibition,[9]; at 1.2 µM,3%
same,growth inhibition,[9]; at 3.7 µM,4%
same,growth inhibition,[9]; [17],-5%
same,growth inhibition,[9]; at 11.0 µM,7%
same,growth inhibition,[9]; at 33.0 µM,17%
same,growth inhibition,[9]; [18],42%
same,growth inhibition,[9]; at 50.0 µM,77% (active)
same,growth inhibition,[9]; at 100.0 µM,32%
same,growth inhibition,[10]; at 1.2 µM,4%
same,growth inhibition,[10]; at 3.7 µM,2%
same,growth inhibition,[10]; at 11.0 µM,7%
same,growth inhibition,[10]; at 33.0 µM,12%
same,growth inhibition,[10]; at 100.0 µM,18%
same,growth inhibition,[11]; [17],4%
same,growth inhibition,[11]; [18],9%
same,growth inhibition,[11]; at 50.0 µM,81.7% (active)
same,growth inhibition,[12]; at 1.2 µM,3%
same,growth inhibition,[12]; at 3.7 µM,4%
same,growth inhibition,[12]; at 11.0 µM,7%
same,growth inhibition,[12]; at 33.0 µM,12%
same,growth inhibition,[12]; at 100.0 µM,13%
same,growth inhibition,[13]; [17],-25%
same,growth inhibition,[13]; [18],24%
same,growth inhibition,[13]; at 50.0 µM,55.7%
same,growth inhibition,[14]; at 1.2 µM,2%
same,growth inhibition,[14]; at 3.7 µM,0%
same,growth inhibition,[14]; [17],-13%
same,growth inhibition,[14]; at 11.0 µM,4%
same,growth inhibition,[14]; at 33.0 µM,10%
same,growth inhibition,[14]; [18],94% (active)
same,growth inhibition,[14]; at 50.0 µM,59.5%
same,growth inhibition,[14]; at 100.0 µM,28%
same,growth inhibition,[15]; at 1.2 µM,1%
same,growth inhibition,[15]; at 3.7 µM,2%
same,growth inhibition,[15]; at 11.0 µM,4%
same,growth inhibition,[15]; at 33.0 µM,11%
same,growth inhibition,[15]; at 100.0 µM,28%
same,growth inhibition,[1]; at 1.2 µM,2%
same,growth inhibition,[1]; at 3.7 µM,3%
same,growth inhibition,[1]; at 11.0 µM,8%
same,growth inhibition,[1]; at 33.0 µM,15%
same,growth inhibition,[1]; at 100.0 µM,38%
same,growth inhibition,[2]; at 1.2 µM,3%
same,growth inhibition,[2]; at 3.7 µM,5%
same,growth inhibition,[2]; at 11.0 µM,6%
same,growth inhibition,[2]; at 33.0 µM,24%
same,growth inhibition,[2]; at 100.0 µM,51%
same,growth inhibition,[3]; [17],8%
same,growth inhibition,[3]; [18],48%
same,growth inhibition,[3]; at 50.0 µM,89.8% (active)
same,growth inhibition,[4]; at 1.2 µM,1%
same,growth inhibition,[4]; at 3.7 µM,5%
same,growth inhibition,[4]; at 11.0 µM,14%
same,growth inhibition,[4]; at 33.0 µM,30%
same,growth inhibition,[4]; at 100.0 µM,55%
O=C1C=CC(=O)N1c1ccc(Br)cc1Cl,growth inhibition,[16]; at 1.2 µM,91% (active)
same,growth inhibition,[16]; at 3.7 µM,101% (active)
same,growth inhibition,[16]; at 11.0 µM,99% (active)
same,growth inhibition,[16]; at 33.0 µM,99% (active)
same,growth inhibition,[16]; at 100.0 µM,99% (active)
same,growth inhibition,[5]; at 1.2 µM,95% (active)
same,growth inhibition,[5]; at 3.7 µM,101% (active)
same,growth inhibition,[5]; at 11.0 µM,99% (active)
same,growth inhibition,[5]; at 33.0 µM,99% (active)
same,growth inhibition,[5]; at 100.0 µM,98% (active)
same,growth inhibition,[6]; at 1.2 µM,90% (active)
same,growth inhibition,[6]; at 3.7 µM,102% (active)
same,growth inhibition,[6]; at 11.0 µM,100% (active)
same,growth inhibition,[6]; at 33.0 µM,99% (active)
same,growth inhibition,[6]; at 100.0 µM,99% (active)
same,growth inhibition,[8]; at 1.2 µM,99% (active)
same,growth inhibition,[8]; at 3.7 µM,101% (active)
same,growth inhibition,[8]; [17],15%
same,growth inhibition,[8]; at 11.0 µM,100% (active)
same,growth inhibition,[8]; at 33.0 µM,100% (active)
same,growth inhibition,[8]; [18],51%
same,growth inhibition,[8]; at 50.0 µM,92.2% (active)
same,growth inhibition,[8]; at 100.0 µM,99% (active)
same,growth inhibition,[9]; at 1.2 µM,97% (active)
same,growth inhibition,[9]; at 3.7 µM,101% (active)
same,growth inhibition,[9]; [17],44%
same,growth inhibition,[9]; at 11.0 µM,100% (active)
same,growth inhibition,[9]; at 33.0 µM,99% (active)
same,growth inhibition,[9]; [18],42%
same,growth inhibition,[9]; at 50.0 µM,93.7% (active)
same,growth inhibition,[9]; at 100.0 µM,99% (active)
same,growth inhibition,[10]; at 1.2 µM,99% (active)
same,growth inhibition,[10]; at 3.7 µM,102% (active)
same,growth inhibition,[10]; at 11.0 µM,100% (active)
same,growth inhibition,[10]; at 33.0 µM,100% (active)
same,growth inhibition,[10]; at 100.0 µM,100% (active)
same,growth inhibition,[11]; [17],101% (active)
same,growth inhibition,[11]; [18],98% (active)
same,growth inhibition,[12]; at 1.2 µM,63%
same,growth inhibition,[12]; at 3.7 µM,101% (active)
same,growth inhibition,[12]; at 11.0 µM,99% (active)
same,growth inhibition,[12]; at 33.0 µM,99% (active)
same,growth inhibition,[12]; at 100.0 µM,99% (active)
same,growth inhibition,[13]; [17],73% (active)
same,growth inhibition,[13]; [18],100% (active)
same,growth inhibition,[14]; at 1.2 µM,98% (active)
same,growth inhibition,[14]; at 3.7 µM,101% (active)
same,growth inhibition,[14]; [17],101% (active)
same,growth inhibition,[14]; at 11.0 µM,99% (active)
same,growth inhibition,[14]; at 33.0 µM,100% (active)
same,growth inhibition,[14]; [18],98% (active)
same,growth inhibition,[14]; at 100.0 µM,99% (active)
same,growth inhibition,[15]; at 1.2 µM,76% (active)
same,growth inhibition,[15]; at 3.7 µM,101% (active)
same,growth inhibition,[15]; at 11.0 µM,99% (active)
same,growth inhibition,[15]; at 33.0 µM,99% (active)
same,growth inhibition,[15]; at 100.0 µM,99% (active)
same,growth inhibition,[1]; at 1.2 µM,96% (active)
same,growth inhibition,[1]; at 3.7 µM,101% (active)
same,growth inhibition,[1]; at 11.0 µM,100% (active)
same,growth inhibition,[1]; at 33.0 µM,97% (active)
same,growth inhibition,[1]; at 100.0 µM,99% (active)
same,growth inhibition,[2]; at 1.2 µM,92% (active)
same,growth inhibition,[2]; at 3.7 µM,102% (active)
same,growth inhibition,[2]; at 11.0 µM,99% (active)
same,growth inhibition,[2]; at 33.0 µM,99% (active)
same,growth inhibition,[2]; at 100.0 µM,99% (active)
same,growth inhibition,[3]; [17],22%
same,growth inhibition,[3]; [18],42%
same,growth inhibition,[3]; at 50.0 µM,92.7% (active)

# — PubChem BioAssay (NCI)
